The term viability denotes a read-out of living cells in per cent, often relative to untreated cells.

Where “and” joins values, the source holds several entries; their conditions need not be identical. Equal values may be shown once. Results filed as inconclusive are left out. Values without a mark were called inactive. Calls of active or inactive are those of the source. Calls come from the whole dose curve; as a rule, active = well fitted curve in the direction sought with a large enough effect; inconclusive = small, poorly fitted or top-dose-only effect, or another doubt; inactive = no such curve, though single readings can be large; an effect the other way counts as inactive or inconclusive.

Results on eight compounds are retold here after PubChem BioAssay (NCATS).

In test [1] the target is Cellular tumor antigen p53 (Homo sapiens) (UniProt P04637). Description: Primary qHTS for small molecule compounds that upregulate eGFP-tagged delta133p53alpha (in N-terminal) cells. (AID 2060322).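 Note: series mostly up to about 56 µM; 0% = DMSO vehicle and 100% = reference activator; nearly all actives have a fitted effect of over 75% in size.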 Conditions: NCI-H358 eGFP-delta133p53alpha fluorescence, 24 h; activation: hits give high values. Put shortly:
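NCI-H358 cells pre-induced 24 h with 10 ng/ml doxycycline to express N-terminal eGFP-delta133p53alpha, then dosed 24 h at 37C without doxycycline; fixed, Hoechst-stained, GFP intensity by laser scanning cytometry, normalized to DMSO (0%) and 57.5 uM 5-azacytidine (100%).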
For orientation: Quantitative high-throughput screening tests each substance at several concentrations.

A short description of test [2]: BET inhibitor-based combinations targeting novel dependencies in MECOM-rearranged (r) AML: SET-2 cell line (AID 2202231).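 For viability: plate controls were DMSO treated cells for no effect and wells without cells for full effect.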 Note: nearly all actives have a fitted effect of over 35% in size. Note: potency is the fitted concentration of half-maximal effect. Conditions: SET-2 AML cells viability, CellTiter-Glo luminescence, 48 h; viability: hits give low values, concentration not given here. Summed up:
(§1)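 Readout: CellTiter-Glo luminescence. Exposure: 48 h, 11 concentrations, 500 cells/well. Metric: AUC and within-line Z-AUC after DMSO/empty-well normalization.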
(Cellular ATP, detected with luciferase, serves as a proxy for viable cell number.)

A short description of test [3]: BET inhibitor-based combinations targeting novel dependencies in MECOM-rearranged (r) AML: MV-4-11 cell line (AID 2202233). Note: nearly all actives have a fitted effect of over 45% in size. Note: potency is the fitted concentration of half-maximal effect. Put shortly:
(§2)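 Seeding density was 500 cells/well, and drug exposure lasted 48 hr under standard culture conditions. Read-out used CellTiter-Glo reagent with a 15 min room-temperature incubation before luminescence measurement; AUC and Z-AUC summarize the normalized responses.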

The nature of test [4]: BET inhibitor-based combinations targeting novel dependencies in MECOM-rearranged (r) AML: HNT-34 cell line (AID 2202234). Note: nearly all actives have a fitted effect of over 35% in size. Note: potency is the fitted concentration of half-maximal effect. Summed up: as §2
Test [5] can be described thus: BET inhibitor-based combinations targeting novel dependencies in MECOM-rearranged (r) AML: OCI-AML3 cell line (AID 2202232). Note: nearly all actives have a fitted effect of over 35% in size. Note: potency is the fitted concentration of half-maximal effect. Conditions: Potency: OCI-AML3 viability. Put shortly: as §1
A short description of test [6]: BET inhibitor-based combinations targeting novel dependencies in MECOM-rearranged (r) AML: UCSD-AML1 cell line (AID 2202235).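 Note: series mostly up to about 46 µM; plate controls were DMSO vehicle wells for no effect and blank wells for full effect; nearly all actives have a fitted effect of over 40% in size.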 Put shortly: as §2
The nature of test [7]: BET inhibitor-based combinations targeting novel dependencies in MECOM-rearranged (r) AML: AML-191 cell line (AID 2202236; note: nearly all actives have a fitted effect of over 35% in size; note: potency is the fitted concentration of half-maximal effect). Summed up: as §1
A short description of test [8]: BET inhibitor-based combinations targeting novel dependencies in MECOM-rearranged (r) AML: AML-194 cell line (AID 2202237;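 note: plate controls were vehicle wells for no effect and wells without cells for full effect; nearly all actives have a fitted effect of over 40% in size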). Put shortly: as §1

Chain of Cellular tumor antigen p53 (Homo sapiens) (P04637 whole entry, looked up): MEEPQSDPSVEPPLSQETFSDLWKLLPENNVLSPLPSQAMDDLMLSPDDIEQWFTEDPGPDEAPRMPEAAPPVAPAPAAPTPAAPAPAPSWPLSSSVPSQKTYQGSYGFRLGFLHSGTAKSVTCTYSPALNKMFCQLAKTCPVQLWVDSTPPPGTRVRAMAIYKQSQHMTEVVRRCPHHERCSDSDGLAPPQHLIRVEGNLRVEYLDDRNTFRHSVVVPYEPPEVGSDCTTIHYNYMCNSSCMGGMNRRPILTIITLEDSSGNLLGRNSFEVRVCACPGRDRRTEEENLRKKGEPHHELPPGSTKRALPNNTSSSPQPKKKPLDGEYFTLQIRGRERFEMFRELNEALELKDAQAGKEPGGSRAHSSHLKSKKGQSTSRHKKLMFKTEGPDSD

With `CCN(CC)CCCCNc1ncc2c(n1)N(C)C(=O)N(c1c(Cl)c(OC)cc(OC)c1Cl)C2`, the activation in test [1] was -7.31%. The figures for the Potency in test [2], in test [3] and in test [4] were 18.6 µM (active), 14.8 µM (active) and 10.5 µM (active), respectively.
Regarding `COc1cc(C(C)C)c(Oc2cnc(NC(CO)CO)nc2N)cc1I`, the activation in test [1] was -13.5%. Also, the viability in test [2] is 99.2%. For the same compound, the Potency entry in test [5], in test [6], in test [7] and in test [8] was “inactive” each time.
For the compound `C[C@@H](Oc1cc(-n2cnc3ccc(CN4CCN(C)CC4)cc32)sc1C(N)=O)c1ccccc1C(F)(F)F`, the activation in test [1] was 2.47%. Moreover, the figures for the Potency in test [2], in test [5] and in test [7] were 0.105 µM (active), 0.0468 µM (active) and 0.0934 µM (active), respectively.
Turning to `c1cc(-c2sc(-c3ccncc3)c(-c3ccncc3)c2-c2ccncc2)ccn1`, the activation in test [1] is 6.76%. Further, the viability in test [2] was 103%. In addition, the Potency entry in test [5], in test [6], in test [7] and in test [8] was “inactive” throughout.
For the compound `Cn1c(=O)c2c(ncn2CC(O)CO)n(C)c1=O` (stereo unspecified), the activation in test [1] is 5.02% and 16.6%. Moreover, the viability in test [2] was 118%. Also, the Potency entry in test [3], in test [4], in test [6], in test [7] and in test [8] was “inactive” in each case.
Turning to `Cc1ccc(/C=N/NC(=O)c2ccccc2Oc2ccccc2)o1`, the activation in test [1] was -11.8%. In test [2], the viability was 107%. Further, the Potency result in test [5], in test [7] and in test [8] was “inactive” in each case.
Regarding `CCOc1ccccc1N=Nc1c(C)[nH]n(-c2nc(-c3ccccc3)cs2)c1=O`, in test [1], the activation is 25.3%. Besides, the viability in test [2] is 118%. The Potency entry in test [3], in test [4], in test [6], in test [7] and in test [8] was “inactive” throughout.
With `Cc1ccc(S(=O)(=O)NC(=O)NN2CC3CCCC3C2)cc1` (stereo unspecified), the activation in test [1] was 8.47% and 8.97%. For the same compound, the viability in test [2] is 120%. The Potency result in test [3], in test [4], in test [6], in test [7] and in test [8] was “inactive” each time.
